Laboratory results from PubChem BioAssay (NCATS).
Inconclusive results are not listed. Entries that show only a call come without a potency. Activity calls are given as the source filed them. Calls come from the whole dose curve; as a rule, active = well fitted inhibition curve with a large enough effect; inconclusive = small, poorly fitted or top-dose-only effect; inactive = flat fitted curve, though single readings scatter.

biological target: Luciferin 4-monooxygenase (Photinus pyralis) (UniProt P08659); assay: Biochemical firefly luciferase enzyme assay for NPC (AID 624030); note: nearly all actives have a fitted effect of over 70% in size; settings: purified P. pyralis luciferase, luminescence, 5 min; series mostly up to 58.6 µM
In short: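 Purified P. pyralis luciferase at 10 nM in 50 mM Tris Acetate (final), luminescence read within 5 minutes of enzyme addition to compounds. Activity normalised to PTC124 versus DMSO; concentration-response curves classed by r2, magnitude and activity.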
Potency is the fitted concentration of half-maximal effect.

Luciferin 4-monooxygenase (Photinus pyralis), sequence (P08659 whole entry, looked up): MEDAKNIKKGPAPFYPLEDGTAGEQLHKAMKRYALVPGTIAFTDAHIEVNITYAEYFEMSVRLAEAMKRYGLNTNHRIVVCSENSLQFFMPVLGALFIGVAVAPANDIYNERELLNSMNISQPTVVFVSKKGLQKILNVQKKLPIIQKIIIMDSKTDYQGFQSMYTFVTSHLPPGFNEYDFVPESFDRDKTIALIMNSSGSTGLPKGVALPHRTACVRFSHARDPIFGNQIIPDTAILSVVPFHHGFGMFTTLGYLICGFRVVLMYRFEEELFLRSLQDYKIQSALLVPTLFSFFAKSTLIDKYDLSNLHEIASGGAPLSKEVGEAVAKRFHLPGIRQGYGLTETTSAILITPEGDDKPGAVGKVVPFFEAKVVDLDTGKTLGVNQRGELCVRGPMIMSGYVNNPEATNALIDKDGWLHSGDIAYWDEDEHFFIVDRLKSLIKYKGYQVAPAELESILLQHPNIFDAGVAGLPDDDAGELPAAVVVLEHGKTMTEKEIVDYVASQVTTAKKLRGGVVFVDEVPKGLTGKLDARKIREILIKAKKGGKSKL

SMILES | Potency
CCOC(=O)[C@H](CCc1ccccc1)N[C@@H](C)C(=O)N(CC(=O)O)C1Cc2ccccc2C1 | inactive
CCOC(=O)OCC/C(SC(=O)OCC)=C(\C)N(C=O)Cc1cnc(C)nc1N | inactive
O=C(O)Cc1ccccc1Oc1ccc(Cl)cc1Cl | inactive
Cc1nc([N+](=O)[O-])cn1-c1ccc([N+](=O)[O-])cc1 | inactive
O=C(NN1CCCC1)NS(=O)(=O)c1ccc(Cl)cc1 | inactive
CC1CN(c2cc3c(cc2F)c(=O)c(C(=O)O)cn3-c2ccc(F)cc2F)CCN1 (stereo not drawn) | inactive
CC[N+]1(CC)CCC(=C(c2ccccc2)c2ccccc2)C1C (stereo not drawn) | inactive
Cc1cccc(N(C)C(=S)Oc2ccc3c(c2)CCC3)c1 | inactive
CC[N+](CC)(CC)CCOC(=O)C(C1CCCC1)C1CCCC1 | inactive
CN1C(=O)CC(C)(c2ccccc2)C1=O (stereo not drawn) | inactive
CN(C)CCOC1=Cc2ccccc2Sc2ccc(Cl)cc21 | inactive
N#C/C(=C1/SC[C@@H](c2ccc(Cl)cc2Cl)S1)n1ccnc1 | inactive
CCOC(=O)c1ccc(OCCN2C[C@H](O)[C@@H](O)[C@H](O)[C@H]2CO)cc1 | inactive
O=C(OCC1(COC(=O)c2cccnc2)CCCC(COC(=O)c2cccnc2)(COC(=O)c2cccnc2)C1O)c1cccnc1 | inactive
C[C@@H](C1=C(CCN(C)C)Cc2ccccc21)c1ccccn1 | inactive
O=C1NC2CCCCN2C12CCN(CCCN1c3ccccc3CCc3ccc(Cl)cc31)CC2 (stereo not drawn) | inactive
CC(NN)c1ccccc1 (stereo not drawn) | inactive

SMILES | Potency
CC(C(=O)O)c1ccc(/C=C2\CCCCC2=O)cc1 (stereo not drawn) | 16.1 µM (active)
COc1cc(C(=O)OC(COCCC(C)C)CN2CCOCC2)cc(OC)c1OC (stereo not drawn) | inactive
CO/N=C(/C(=O)N[C@@H]1C(=O)N2C(C(=O)[O-])=C(C[n+]3ccn4ncccc43)CS[C@H]12)c1nsc(N)n1 | inactive
CN(C(=O)C(Cl)Cl)c1ccc(OC(=O)c2ccco2)cc1 | inactive
Oc1ccc(CCNCCCCCCNCCc2ccccc2)cc1O | inactive
CCC(C(=O)NC(=O)NC(C)=O)c1ccccc1 (stereo not drawn) | inactive
COc1cc(NS(=O)(=O)c2ccc(N)cc2)nc(C)n1 | inactive
CC(C)=CCC/C(C)=C/CC/C(C)=C/CCC(=O)OC/C=C(\C)CCC=C(C)C | inactive
O=C(O)c1[nH]n(-c2ccc(S(=O)(=O)O)cc2)c(=O)c1N=Nc1ccc(S(=O)(=O)O)cc1 | inactive
CC(=O)N(CC(O)CO)c1c(I)c(C(=O)NCCO)c(I)c(C(=O)NCC(O)CO)c1I (stereo not drawn) | inactive
CC(=O)Nc1ccn(C2COC(COC(=O)c3ccccc3)O2)c(=O)n1 (stereo not drawn) | inactive
Cc1ccc(/C=N/n2c(-c3ccccc3)csc2=S)cc1 | inactive
CCOC(=O)Cn1cccc1-c1nc(-c2ccc(OC)cc2)c(-c2ccc(OC)cc2)s1 | inactive
Cc1cc(O)c2c(O)c3c(O)cccc3cc2c1 | inactive
O=C(OCC(COC(=O)c1cccnc1)(COC(=O)c1cccnc1)COC(=O)c1cccnc1)c1cccnc1 | inactive
CCCCCC(=O)O[C@]1(C(C)=O)CC[C@H]2[C@@H]3CCC4=CC(=O)CC[C@]4(C)[C@H]3CC[C@@]21C | inactive
